Reference: ChEMBL document CHEMBL1157539, “Thousands of chemical starting points for antimalarial lead identification” (Nature, 2010)

Assays:
Format in all cases: functional
[1] = test system: Plasmodium falciparum; assay: GSK_TCMDC: Inhibition of Plasmodium falciparum 3D7 in whole red blood cells, using parasite LDH activity as an index of growth. Test compounds present at 2uM
[2] = test system: Plasmodium falciparum; assay: GSK_TCMDC: Inhibition of Plasmodium falciparum Dd2 in whole red blood cells, using parasite LDH activity as an index of growth. Test compounds present at 2uM
[3] = test system: HepG2; assay: GSK_TCMDC: Percent inhibition of human HepG2 cell line. Test compounds present at 10uM.

Which results are given for `Cc1cccc(CN2CCCN(Cc3ccc(C(=O)Nc4ccc(C(C)(C)C)cc4)cc3)CC2)c1.O=C(O)C(F)(F)F`?
Inhibition [1]: 97%; Inhibition [2]: 4%; Inhibition [3]: 57%

Which results are given for `Cc1cc(CNCCCCCCCNCc2cccc([N+](=O)[O-])c2)ccc1O`?
Inhibition [1]: 100%; Inhibition [2]: 0%; Inhibition [3]: 6%

`O=C(Nc1nc(-c2ccccn2)cs1)c1ccc(Br)s1` was tested. Which Inhibition [1] did it give?
Its Inhibition is 96%.

What about the Inhibition [2] of the same compound?
Its Inhibition is 84%.

And the Inhibition [3]?
Its Inhibition is 40%.

Which Inhibition [1] does the source give for `Cc1cccc2nc(-c3cccc(-c4cccc(C(=O)NCCc5cn(C)cn5)c4)c3)[nH]c12` here?
Its Inhibition is 100%.

What about the Inhibition [2] of the same compound?
The Inhibition was 78%.

And the Inhibition [3]?
The Inhibition was 12%.

With `c1cncc(NCc2ccc(-c3cc4ccncc4cc3OC3CCNCC3)s2)c1` as the compound, how does the Inhibition [1] read?
The Inhibition was 100%.

What about the Inhibition [2] of the same compound?
The Inhibition was 19%.

What about the Inhibition [3] of the same compound?
The Inhibition was 4%.

What does the source list for `COCC(C)n1c(SC(C)C(=O)Nc2cc([N+](=O)[O-])ccc2Cl)nc2ccccc2c1=O` (centres undefined)?
Inhibition [1]: 95%; Inhibition [2]: 94%; Inhibition [3]: 0%

With `O=C(NCCN1CCCC1)c1ccc(-c2ccc(-c3nc4cc(C(F)(F)F)ccc4[nH]3)s2)cc1` as the compound, how does the Inhibition [1] read?
The Inhibition was 97%.

And the Inhibition [2]?
The Inhibition was 65%.

What about the Inhibition [3] of the same compound?
Its Inhibition is 31%.

For `CC(=O)c1sc(NC(=O)Nc2ccc(C)cc2C)nc1C`, which Inhibition [1] is on record?
Its Inhibition is 96%.

And the Inhibition [2]?
The Inhibition was 68%.

What about the Inhibition [3] of the same compound?
The Inhibition was 5%.
